Measurements published in PubChem BioAssay (NCI).
Compounds without any hit were thinned out: in the full panel of roughly 79,000, 15% have a hit. Values without a mark were called inactive. Cut-off read from the data, not from the text of the source: active = growth inhibition above about 70%; inactive = the rest.

assay: NCI Yeast Anticancer Drug Screen. Data for the rad50 strain (AID 155);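 note: 0% = growth of vehicle-only cultures of the same strain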; conditions: S. cerevisiae rad50 strain growth inhibition; at 50.0 µM; active compounds read high
How it was run: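 Genetically altered yeast (DNA repair pathway); compound treatment; growth inhibition vs vehicle ctrl.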

| Compound | growth inhibition [%] |
| --- | --- |
| O=Cc1ccccc1.[C-]#[O+].[C-]#[O+].[C-]#[O+].[Cr] | 7.35 |
| CCCCOCCOC(=O)CCl | 9.1 |
| N#Cc1ccccn1 | 13.1 |
| O=[As](O)(O)CC(Br)CBr (stereo unspecified) | 5.5 |
| C1CCC(N([P-]P([P-]N(C2CCCCC2)C2CCCCC2)N(C2CCCCC2)C2CCCCC2)C2CCCCC2)CC1.[C-]#[O+].[C-]#[O+].[C-]#[O+].[C-]#[O+].[C-]#[O+].[C-]#[O+].[Fe].[Fe] (stereo unspecified) | -20.7 |
| CC1CN1C(=O)NCCCCCCNC(=O)N1CC1C (stereo unspecified) | -17.7 |
| CN(C)[C@@H]1C(=O)C(C(N)=O)=C(O)[C@@]2(O)C(=O)C3=C(O)c4c(O)ccc(Cl)c4[C@@](C)(O)[C@H]3C[C@@H]12 | -16.9 |
| C[Si](C)(C)[C@@]1([Se]c2ccccc2)CC[C@@H]1C(=O)c1ccccc1 | -11.6 |
| CCC1(CCSC#N)C(=O)NC(=O)NC1=O | -7.55 |
| CC1NC1(c1ccccc1)n1ccnc1 (stereo unspecified) | 13.4 |
| O=P(O)(O)c1ccccc1 | -10.4 |
| O=NN(c1ccccc1)c1ccccc1 | 12.2 |
| c1ccc(N=PNc2ccccc2)cc1 (stereo unspecified) | -4.7 |
| [C-]#[O+].[C-]#[O+].[C-]#[O+].[C-]#[O+].[Mo].c1ccc([As](CC[As](c2ccccc2)c2ccccc2)c2ccccc2)cc1 | 3.4 |
| O=C1NC(=O)C(Cc2ccc3c(c2)OCO3)C(=O)N1 | -6.05 |
| ClC1CC2CC1C1CNCC21 (stereo unspecified) | -15.2 |
